Inconclusive results are not listed. Active and inactive are the calls of the source. The calls were made as follows: active = hit-call score of the fitted dose curve at least 0.9, where 1 is the maximum; inconclusive = response in the unintended direction; inactive = score below 0.9.
target: human Casein Kinase 1-delta (CK1D), CSNK1D (gene 1453) (UniProt P48730); test: NVS_ENZ_hCK1D: NovaScreen (NVS) Enzymatic Assay for human Casein Kinase 1-delta (CK1D) (AID 2283148)
In short: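 Recombinant human CK1-delta, cell-free; fluorescent substrate with electrophoretic mobility-shift separation of product, read 1 h after dosing. Single 25 uM duplicate screen, then concentration-response up to 50 uM; loss of signal vs DMSO.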

Chain of human Casein Kinase 1-delta (CK1D), CSNK1D (gene 1453) (P48730 whole entry, looked up): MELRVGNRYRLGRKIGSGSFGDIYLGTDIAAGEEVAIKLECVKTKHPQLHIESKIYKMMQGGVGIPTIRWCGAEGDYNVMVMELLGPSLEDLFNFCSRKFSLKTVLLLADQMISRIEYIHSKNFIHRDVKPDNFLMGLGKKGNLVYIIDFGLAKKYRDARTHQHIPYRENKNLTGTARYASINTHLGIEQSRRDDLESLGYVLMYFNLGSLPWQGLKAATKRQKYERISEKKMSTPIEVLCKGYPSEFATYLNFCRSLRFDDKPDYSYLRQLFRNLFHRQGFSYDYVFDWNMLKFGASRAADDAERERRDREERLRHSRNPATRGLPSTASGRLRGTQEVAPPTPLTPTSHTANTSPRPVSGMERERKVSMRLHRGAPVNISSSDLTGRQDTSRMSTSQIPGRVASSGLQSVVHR

| SMILES | outcome | AC50 |
| --- | --- | --- |
| O=CCCCC=O | inactive |  |
| O=C1c2ccccc2C(=O)N1CCc1noc(-c2ccc(CN3CCCCCC3)s2)n1 | inactive |  |
| CC(=O)N1CCN(c2ccc(OC[C@H]3CO[C@](Cn4ccnc4)(c4ccc(Cl)cc4Cl)O3)cc2)CC1 | inactive |  |
| c1ccc2ccccc2c1 | inactive |  |
| c1ccc2n[nH]nc2c1 |  | 25 µM (active) |
| O=C(O)Cc1cc(I)c(Oc2ccc(O)c(I)c2)c(I)c1 | inactive |  |
| CC/C(=C(/CC)c1ccc(O)cc1)c1ccc(O)cc1 | inactive |  |
| COc1cc(C(=O)NC2CCN(C)CC2)ccc1Nc1ncc2c(n1)N(C1CCCC1)CC(F)(F)C(=O)N2C |  | 18.1 µM (active) |
| CN(C[C@@H](CC[N+]12CCC(C3CCCCC3)(CC1)CC2)c1ccc(Cl)c(Cl)c1)C(=O)c1cc(C(F)(F)F)cc(C(F)(F)F)c1 | inactive |  |
| O=C(Nc1ccc(Cl)cc1)Nc1ccc(Cl)c(Cl)c1 | inactive |  |
| Oc1ccc2ccccc2c1 |  | 24.1 µM (active) |
| CCN(Cc1cccc(S(=O)(=O)O)c1)c1ccc(C(=C2C=CC(=[N+](CC)Cc3cccc(S(=O)(=O)O)c3)C=C2)c2ccccc2S(=O)(=O)[O-])cc1 | inactive |  |

target: human Colony Stimulating Factor 1 Receptor (CSF1R), CSF1R (gene 1436) (UniProt P07333); test: NVS_ENZ_hCSF1R: NovaScreen (NVS) Enzymatic Assay for human Colony Stimulating Factor 1 Receptor (CSF1R) (AID 2283150)
Sequence (P07333 whole entry, looked up): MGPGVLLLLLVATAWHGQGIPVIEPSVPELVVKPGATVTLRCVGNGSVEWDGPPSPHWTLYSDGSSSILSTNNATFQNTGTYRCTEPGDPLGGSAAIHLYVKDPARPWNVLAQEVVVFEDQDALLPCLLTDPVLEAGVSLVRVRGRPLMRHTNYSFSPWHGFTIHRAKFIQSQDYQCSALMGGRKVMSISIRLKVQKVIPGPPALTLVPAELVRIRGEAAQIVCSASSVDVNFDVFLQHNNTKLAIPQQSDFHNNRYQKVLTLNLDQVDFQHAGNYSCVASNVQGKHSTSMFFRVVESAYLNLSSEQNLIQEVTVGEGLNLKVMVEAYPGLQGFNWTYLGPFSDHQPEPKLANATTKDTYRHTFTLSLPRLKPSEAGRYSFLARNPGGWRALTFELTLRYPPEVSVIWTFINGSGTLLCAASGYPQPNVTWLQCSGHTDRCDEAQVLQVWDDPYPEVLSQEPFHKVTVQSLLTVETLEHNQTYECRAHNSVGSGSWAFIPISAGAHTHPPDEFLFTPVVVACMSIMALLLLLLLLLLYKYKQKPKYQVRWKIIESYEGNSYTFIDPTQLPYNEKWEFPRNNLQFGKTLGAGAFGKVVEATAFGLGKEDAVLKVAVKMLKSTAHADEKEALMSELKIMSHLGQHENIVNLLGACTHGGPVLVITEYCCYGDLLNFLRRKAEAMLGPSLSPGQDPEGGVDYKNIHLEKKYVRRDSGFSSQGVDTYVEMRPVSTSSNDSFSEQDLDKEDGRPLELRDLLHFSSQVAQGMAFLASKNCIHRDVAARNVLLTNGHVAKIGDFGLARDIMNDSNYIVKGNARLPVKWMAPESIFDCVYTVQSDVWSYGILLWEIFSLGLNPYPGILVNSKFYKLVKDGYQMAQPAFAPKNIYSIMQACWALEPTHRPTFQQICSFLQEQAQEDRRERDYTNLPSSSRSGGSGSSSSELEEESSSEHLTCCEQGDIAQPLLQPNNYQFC
In short: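 Compounds screened in duplicate at 25 uM, then concentration-response (top 50 uM) for those passing threshold such as 30% inhibition; recombinant CSF1R activity measured 1 h post-dosing via fluorescent substrate/product mobility-shift separation, loss of signal versus DMSO.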

| SMILES | outcome | AC50 |
| --- | --- | --- |
| c1ccc2ccccc2c1 | inactive |  |
| Cc1oc2c(NC(=O)c3c(Cl)cccc3Cl)cccc2c1C(C)(C)O | inactive |  |
| C[C@]12CC[C@@H]3c4ccc(O)cc4CC[C@H]3[C@@H]1CC[C@H]2O | inactive |  |
| O=C(O)Cc1cc(I)c(Oc2ccc(O)c(I)c2)c(I)c1 | inactive |  |
| CC/C(=C(/CC)c1ccc(O)cc1)c1ccc(O)cc1 | inactive |  |
| CCCC(=O)OCCC(C)C | inactive |  |
| COc1cc(C(=O)NC2CCN(C)CC2)ccc1Nc1ncc2c(n1)N(C1CCCC1)CC(F)(F)C(=O)N2C |  | 11.2 µM (active) |
| CC(C)(C)c1csc(-c2cc3cc(OCc4ccccc4CC(=O)O)ccc3o2)n1 | inactive |  |
| CCN(Cc1cccc(S(=O)(=O)O)c1)c1ccc(C(=C2C=CC(=[N+](CC)Cc3cccc(S(=O)(=O)O)c3)C=C2)c2ccccc2S(=O)(=O)[O-])cc1 |  | 2.94 µM (active) |

target: human Dual Specificity Protein Phosphatase 3 (DUSP3), DUSP3 (gene 1845) (UniProt P51452); test: NVS_ENZ_hDUSP3: NovaScreen (NVS) Enzymatic Assay for human Dual Specificity Protein Phosphatase 3 (DUSP3) (AID 2283152);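 also: phosphatase activity of recombinant human DUSP3 on a fluorogenic substrate without cells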
Sequence (P51452 whole entry, looked up): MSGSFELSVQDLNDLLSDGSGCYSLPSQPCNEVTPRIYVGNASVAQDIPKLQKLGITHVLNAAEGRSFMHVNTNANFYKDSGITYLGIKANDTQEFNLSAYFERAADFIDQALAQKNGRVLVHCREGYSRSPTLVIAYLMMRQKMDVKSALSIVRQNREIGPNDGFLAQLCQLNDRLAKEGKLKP
In short: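 Cell-free fluorescence-intensity enzyme activity assay with recombinant protein and substrate; loss of signal fitted relative to DMSO baseline. Primary screen in duplicate at 25 uM, actives then run in concentration series; measured 0 h after dosing.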

| SMILES | AC50 | outcome |
| --- | --- | --- |
| COc1ccc2cc(S(=O)(=O)N[C@H](CC(=O)N[C@H](Cc3ccc(CN4[C@H](C)CCC[C@@H]4C)cc3)C(=O)N(C)C(C)C)c3ccc4c(c3)OCO4)ccc2c1 | 3.86 µM (active) |  |
| O=C1c2ccccc2C(=O)N1CCc1noc(-c2ccc(CN3CCCCCC3)s2)n1 | 19.9 µM (active) |  |
| CN1C(=O)N(c2ccccc2Br)Cc2cnc(Nc3ccc4c(c3)OCC(CO)O4)nc21 (stereo not drawn) | 8 µM (active) |  |
| Cc1cc(F)ccc1-c1cc(N2CC[C@@H](O)[C@H]2CO)ncc1N(C)C(=O)C(C)(C)c1cc(C(F)(F)F)cc(C(F)(F)F)c1 | 12.3 µM (active) |  |
| Cc1c2ccccc2c(C)c2c1ccc1ccccc12 |  | inactive |
| CO[C@H]1/C=C/O[C@@]2(C)Oc3c(C)c(O)c4c(O)c(c(/C=N/N5CCN(C)CC5)c(O)c4c3C2=O)NC(=O)/C(C)=C\C=C\[C@H](C)[C@H](O)[C@@H](C)[C@@H](O)[C@@H](C)[C@H](OC(C)=O)[C@@H]1C | 7.6 µM (active) |  |
| O=C(Nc1ccc(Cl)cc1)Nc1ccc(Cl)c(Cl)c1 |  | inactive |
| O=C1CCC(C2CCCCC2)CC1 | 22.2 µM (active) |  |
| CCCCCCCCOc1ccc(C(=O)c2ccccc2)c(O)c1 |  | inactive |
| Cc1ccc2oc(CN(Cc3ccccc3)C(=O)Nc3c(F)cc(F)cc3F)c(-c3ccc(Cl)cc3)c2c1 | 9.32 µM (active) |  |
| CCN(Cc1cccc(S(=O)(=O)O)c1)c1ccc(C(=C2C=CC(=[N+](CC)Cc3cccc(S(=O)(=O)O)c3)C=C2)c2ccccc2S(=O)(=O)[O-])cc1 | 12.5 µM (active) |  |
| CCN(Cc1cccnc1)C(=O)c1cccc(Cl)c1[C@]1(C)C(=O)N(Cc2ccc(OC)cc2OC)c2ccc(Cl)cc21 | 14.1 µM (active) |  |
| CCCCCCCCOC(=O)c1cc(O)c(O)c(O)c1 |  | inactive |

target: human Elastase, ELANE (gene 1991) (UniProt P08246); test: NVS_ENZ_hElastase: NovaScreen (NVS) Enzymatic Assay for human Elastase (AID 2283153)
Sequence (P08246 whole entry, looked up): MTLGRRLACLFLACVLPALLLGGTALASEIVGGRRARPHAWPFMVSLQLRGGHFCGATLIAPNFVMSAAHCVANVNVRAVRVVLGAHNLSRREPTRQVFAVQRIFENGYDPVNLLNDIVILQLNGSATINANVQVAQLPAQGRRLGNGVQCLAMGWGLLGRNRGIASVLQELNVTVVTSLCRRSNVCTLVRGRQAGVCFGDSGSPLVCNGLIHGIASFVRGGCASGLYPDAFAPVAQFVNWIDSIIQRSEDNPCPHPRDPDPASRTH
In short: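 Concentration-response to 50 uM max, run singly for chemicals passing a threshold (e.g., 30% inhibition) in a duplicate 25 uM single-point screen. Neutrophil-derived human elastase, absorbance read-out of enzyme activity at 1.5 h; DMSO baseline.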

| SMILES | AC50 | outcome |
| --- | --- | --- |
| COc1ccc2cc(S(=O)(=O)N[C@H](CC(=O)N[C@H](Cc3ccc(CN4[C@H](C)CCC[C@@H]4C)cc3)C(=O)N(C)C(C)C)c3ccc4c(c3)OCO4)ccc2c1 | 9.38 µM (active) |  |
| CN1C(=O)N(c2ccccc2Br)Cc2cnc(Nc3ccc4c(c3)OCC(CO)O4)nc21 (stereo not drawn) | 17 µM (active) |  |
| CC/C(=C(/CC)c1ccc(O)cc1)c1ccc(O)cc1 |  | inactive |
| Cc1c2ccccc2c(C)c2c1ccc1ccccc12 | 14.3 µM (active) |  |
| O=C1CCC(C2CCCCC2)CC1 | 10 µM (active) |  |
| CC(C)(C)c1csc(-c2cc3cc(OCc4ccccc4CC(=O)O)ccc3o2)n1 | 12.5 µM (active) |  |
| CCN(Cc1cccc(S(=O)(=O)O)c1)c1ccc(C(=C2C=CC(=[N+](CC)Cc3cccc(S(=O)(=O)O)c3)C=C2)c2ccccc2S(=O)(=O)[O-])cc1 | 3.18 µM (active) |  |
| CCN(Cc1cccnc1)C(=O)c1cccc(Cl)c1[C@]1(C)C(=O)N(Cc2ccc(OC)cc2OC)c2ccc(Cl)cc21 | 3.84 µM (active) |  |
| CCCCCCCCOC(=O)c1cc(O)c(O)c(O)c1 | 12.5 µM (active) |  |

From PubChem BioAssay (EPA / NIEHS)
